Measured values: PubChem BioAssay AID686978 (National Center for Advancing Translational Sciences (NCATS), 2013)
In all, about 420,000 compounds went through this assay and about 64,000 (15%) were called active. About 27% were inconclusive and are not listed. The call rests on the fitted dose curve; in most records, active means well fitted inhibition curve with a large enough effect; inconclusive means small, poorly fitted or top-dose-only effect; inactive means flat fitted curve, though single readings scatter. Only a sample is shown. Where a call stands in place of a potency, no number is given.

Test: qHTS for Inhibitors of human tyrosyl-DNA phosphodiesterase 1 (TDP1): qHTS in cells in absence of CPT; further: nearly all actives have a fitted effect of over 55% in size
Settings: DT40 Tdp1-/- hTDP1 cells, no CPT, ATP luminescence, 48 h; activity change, negative = growth inhibition: at 46.2 µM (top of the series)
Procedure, shortened: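 Growth kinetics read by CellTiter-Glo luminescence after ≥48 hr at 37 °C. Cells: DT40 Tdp1-/- stably carrying human TDP1, 400 per well, compound exposure in the absence of CPT (DMSO vehicle).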
Potency means the concentration at half of the fitted maximal effect.

Structure (SMILES) | Potency
O=C(NCc1ccc2c(c1)OCO2)c1ccc(Cl)s1 | inactive
O=C(NCCCn1ccnc1)c1cc2c(s1)CCCC2 | inactive
COc1cc(/C(=C/c2ccccc2)c2ccccc2)c2c(c1)oc1ccccc12 | inactive
COc1ccc(CCNC(=O)C2CCCN2C(=O)Nc2ccccc2)cc1OC (configuration not stated) | inactive
CC(NC(=O)COC(=O)Cn1cc(C(F)(F)F)ccc1=O)c1ccccc1 (configuration not stated) | inactive
Cc1cccc(C)c1NC(=O)CSc1nc2c([nH]1)c(=O)n(C)c(=O)n2C | inactive
COc1ccccc1NC1=NC(c2ccc(Cl)cc2)N=C(N)N1 (configuration not stated) | 5.8 µM (active)
Cc1ccn2c(-c3csc(Nc4ccc(C(=O)O)cc4)n3)c(C)nc2c1 | inactive
COC(=O)c1ccc(Nc2ncnc3sccc23)cc1 | inactive
Nc1ccc(C(=O)OCC(=O)NC2CCCc3ccccc32)cc1[N+](=O)[O-] (configuration not stated) | inactive
Nc1nc(SCC(=O)NCCN2CCOCC2)nc2sc3c(c12)CCC3 | inactive
COc1ccc(C(C)NC(=O)C2CCCC2)cc1 (configuration not stated) | inactive
Cc1ccc(SCCC(=O)NC(C(C)C)C(C)C)cc1 | inactive
O=C(O)CCn1c(O)c(C=C2N=c3ccccc3=N2)sc1=S | 18.4 µM (active)
O=C1CCCC2=C1C(c1cccs1)CC(=O)N2c1ccc(F)cc1 (configuration not stated) | inactive
NS(=O)(=O)c1ccccc1NC(=O)c1c(O)c2ccccc2[nH]c1=O | inactive
O=C(CC(NCCN1CCOCC1)C(=O)O)Nc1cccc(Cl)c1 (configuration not stated) | inactive
COc1ccc(-c2nc3scc(CCNS(=O)(=O)c4cc(F)ccc4OC)n3n2)cc1OC | 20.6 µM (active)
COc1ccc(C2C(C(=O)Nc3ccccc3OC)=C(C)Nc3nnnn32)c(OC)c1 (configuration not stated) | inactive
CSc1ncccc1C(=O)Nc1cccc(S(=O)(=O)N2CCOCC2)c1 | inactive
Cc1cc(C(C)(C)C)cc(C)c1N | inactive

Structure (SMILES) | Potency
COc1ccc(S(=O)(=O)N(C)C[C@@H]2Oc3ccc(NS(=O)(=O)c4cn(C)cn4)cc3C(=O)N([C@@H](C)CO)C[C@@H]2C)cc1 | inactive
CCNC(=O)CC1C(=O)N(c2ccc(F)cc2)C(=O)N1CCc1sccc1C (configuration not stated) | inactive
CN1CCN(C(=O)c2cnn(-c3ccccc3)c2NC(=O)c2ccc([N+](=O)[O-])cc2)CC1 | inactive
CC(C#N)OC(=O)c1cccnc1SCC(=O)Nc1ccc2c(c1)OCO2 (configuration not stated) | inactive
COc1ccc(/C=N/N(C)C2=NS(=O)(=O)c3ccccc32)cc1OC | inactive
COCC(=O)Nc1cc(C(=O)N2CCCC(c3ccccc3)CC2)c2c(c1)nc(-c1ccncc1)n2C (configuration not stated) | inactive
CCN(c1ccc2c(c1)OCO2)S(=O)(=O)c1cc(Br)cc2c1N(C(=O)C1CC1)CC2 | 25.9 µM (active)
CCOc1ncccc1C(=O)OCC(=O)c1c[nH]c2ccccc12 | inactive
Cc1ccc(CN(C)Cc2cc(=O)oc3cc(C)c(Cl)cc23)cc1 | inactive
COCCn1c(SC(C)C(=O)NC2CC2)nnc1-c1cccc(C)c1 (configuration not stated) | inactive
O=C(COC(=O)c1ccccc1O)NCc1ccco1 | inactive
CCn1c(CNC(=O)C23CC4CC(CC(C4)C2)C3)nnc1SCC(=O)Nc1ccc(OC)cc1 | inactive
COc1ccc(-c2ccc3c(c2)C2CC3CCN2CCC#N)cc1 (configuration not stated) | 23.1 µM (active)
CCCOC(=O)c1cc2ccccc2oc1=O | inactive
CCCOC(=O)CC1C(=O)NCCN1Cc1ccc(F)cc1 (configuration not stated) | inactive
Nc1nonc1-c1nc2ccccc2n1Cc1ccc(F)cc1 | 20.6 µM (active)
O=C(CSc1ncc(CO)n1Cc1ccc(F)cc1)NCc1ccco1 | inactive
Cc1ccc(S(=O)(=O)NC(=O)N2CCCN(Cc3ccc(F)cc3)CC2)cc1 | inactive
CC(CNC(=O)c1ccc(Br)o1)NC(=O)c1ccc(Br)o1 (configuration not stated) | 4.61 µM (active)
COc1cccc(NC(=O)CN(C)CC(=O)c2c(N)n(Cc3ccccc3)c(=O)n(C)c2=O)c1 | inactive
COc1ccc(S(=O)(=O)NCCCc2ccccc2)cc1 | inactive

Structure (SMILES) | Potency
Cc1ccc(C(=O)NCC2CCCO2)o1 (configuration not stated) | inactive
O=C(NC(=S)Nc1ccc(Cl)c(C(=O)O)c1)c1cncc(Br)c1 | inactive
CCC(O)C1CCN(Cc2cn(-c3ccc(OC)cc3)nc2-c2cccc(F)c2)CC1 (configuration not stated) | 20.6 µM (active)
C[C@H]1CN([C@@H](C)CO)C(=O)CCCn2nncc2CO[C@@H]1CN(C)Cc1ccc(Oc2ccccc2)cc1 | 18.4 µM (active)
O=C(O)/C=C/c1ccc(OCCCF)cc1 | inactive
CCN(CC)c1nc(C#N)nc(OC)n1 | inactive
COc1ccc(/C=C2/C(=O)OCc3cc(OC)c(OC)cc32)c(OC)c1 | 29.1 µM (active)
Cc1nn2c(=O)cc(COC(=O)CNC(=O)c3ccc(F)cc3)nc2s1 | inactive
C[C@@H]1CN([C@@H](C)CO)C(=O)CCCn2nncc2CO[C@H]1CN(C)C(=O)Nc1ccc(C(F)(F)F)cc1 | inactive
CCCN(CCC)CCCNC(=O)Cn1cc2c(n1)-c1c(oc(C(=O)N3CCCC3)c1C)CC2 | inactive
CCN(CC)S(=O)(=O)c1ccc(NC(=O)CN(c2cccc(F)c2)S(C)(=O)=O)cc1 | inactive
O=C(CCn1ccc([N+](=O)[O-])n1)Nc1nccs1 | inactive
COc1ccc(S(=O)(=O)Nc2ccc3c(c2)OCO3)cc1Cl | inactive
S=C(NCC1COc2ccccc2O1)Nc1ccc(Br)cc1 (configuration not stated) | 23.1 µM (active)
CCCS(=O)(=O)N1CCN(C(=O)c2cccs2)CC1 | inactive
Cc1cc([N+](=O)[O-])nn1Cc1ccc(F)cc1 | inactive
Cc1cc(NC(=O)c2ccccc2C)no1 | inactive
CCOC(=O)N1CCN(S(=O)(=O)c2ccc(-n3cnnn3)cc2)CC1 | inactive
COc1cc2nc(NCC(C)c3ccccc3)n3nc(-c4ccccc4)nc3c2cc1OC (configuration not stated) | 13 µM (active)
Cc1oc2ncnc(N3CCCCC3)c2c1C(=O)N1CCN(c2cccc(Cl)c2)CC1 | 16.4 µM (active)
